The values below come from PubChem BioAssay AID2669 (National Center for Advancing Translational Sciences (NCATS), 2010).

Molecules are shown by their SMILES. Inconclusive results are not listed. Where a call stands in place of a potency, no number is given. Calls of active or inactive are those of the source. The call rests on the fitted dose curve; in most records, active means well fitted inhibition curve with a large enough effect; inconclusive means small, poorly fitted or top-dose-only effect, or effect the other way; inactive means flat fitted curve, though single readings scatter.

A short description of the experiment: qHTS Assay Multiplex Screening to Identify Dual Action Probes in a Cell Model of Huntington: Cytoprotection (Protease relase). The settings on record: PC12 HttQ103 cells, Cytotox-Glo protease release, 40 h; series mostly up to 46.1 µM. The gist of the method: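 Cytotox-Glo luminescence of released protease served as the cytoprotection readout. Compounds were added alongside 100 nM final tebufenozide to PC12 cells carrying ecdysone-inducible GFP-tagged HTT exon 1 with 103 glutamines.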
For `COC(=O)C(O)(CC(=O)Nc1ccc(OC(F)(F)F)cc1)C(F)(F)F` (stereo not drawn), the Potency result was “inactive”.
Under `Cc1ccccc1N=C(N)Nc1ccccc1C` stands “inactive”.
As to `CC(C(=O)O)c1ccc(N2Cc3ccccc3C2=O)cc1` (stereo not drawn), the Potency is 2.24 µM (active).
Turning to `COc1ccc(NC(=O)c2sc(SC)nc2N)cc1`, the Potency was 4.47 µM (active).
Turning to `COc1ccccc1-c1nnc(Sc2nc([N+](=O)[O-])nn2C)o1`, the Potency is 12.6 µM (active).
Consider `Cn1nnnc1Sc1ncnc2scc(-c3ccc4c(=O)ccoc4c3)c12`, for which the Potency is 7.94 µM (active).
In the case of `CN1C(=O)NC(NC(=O)c2cccs2)(C(F)(F)F)C1=O` (stereo not drawn), the Potency result was “inactive”.
Regarding `CC(=O)Nc1ccc(S(=O)(=O)N2CCSC2c2ccccc2)cc1` (stereo not drawn), the Potency entry is “inactive”.
In the case of `NCCCCCc1cnc[nH]1` it was “inactive”; in that of `NC(=O)c1sc2nccc(Nc3ccccc3)c2c1N`, “inactive”.
Under `NC(=O)c1sc2nc3c(c(-c4cccs4)c2c1N)CCCCC3` stands “inactive”; under `Cn1nnnc1Sc1ncnc2scc(-c3ccccc3C#N)c12`, 15.8 µM (active); under `O=C(Nc1nc(-c2ccc(-c3ccccc3)cc2)cs1)C1CCCO1` (stereo not drawn), 11.2 µM (active).
As to `O=C(NCN1C(=O)C2C3C=CC(C3)C2C1=O)Nc1ccccn1` (stereo not drawn), the Potency result was “inactive”.
Regarding `Cn1nnnc1Sc1ncnc2scc(-c3ccccc3S(C)(=O)=O)c12`, the Potency entry is “inactive”.
In the case of `Cn1nnnc1Sc1ncnc2scc(-c3cccc(S(C)(=O)=O)c3)c12` it was 7.08 µM (active); in that of `Cc1ccc(-c2csc3ncnc(Sc4nnnn4C)c23)cc1`, 14.1 µM (active).
In the case of `Cn1c(C(=O)N2CCN(c3ccc(Cl)cc3)CC2)cc2c(=O)[nH]c3ccccc3c21` it was “inactive”; in that of `CCN(CC)CCNc1ccc(CO)c2sc3ccccc3c(=O)c12`, 10 µM (active); in that of `C=C1CCC2[C@](C)(CO)[C@H](O)CC[C@@]2(C)[C@@H]1C/C=C1/C(=O)OC[C@H]1O` (stereo partly drawn), “inactive”.
For the molecule `O=C(O)c1cccc(COc2ccc(CO)cc2Cl)c1`, the Potency was 0.501 µM (active).
`COc1cc(Cc2cnc(N)nc2N)cc(OC)c1OC`: the Potency result was “inactive”.
For `Cn1nnnc1Sc1ncnc2scc(-c3ccccc3Br)c12`, the Potency was 14.1 µM (active).
For the molecule `Cc1cc(NC(=O)CCS(=O)(=O)c2nc(-c3ccccc3)cc(C(F)(F)F)n2)no1`, the Potency result was “inactive”.
On to `O=C(O)/C=C/C(O)c1ccc(Cl)cc1` (stereo not drawn), for which the Potency entry was “inactive”.
In the case of `CCC(=O)O[C@]1(C(=O)CCl)[C@@H](C)C[C@H]2[C@@H]3CCC4=CC(=O)C=C[C@]4(C)[C@@]3(F)[C@@H](O)C[C@@]21C`, the Potency entry is “inactive”.
Take `Cc1csc(N/N=C/c2ccc(O)c([N+](=O)[O-])c2)n1`: the Potency is 1.78 µM (active).
Regarding `COc1ccc(C2=Nc3cc(C)ccc3OC2)cc1`, the Potency was 11.2 µM (active).
